{
  "source": "the supplement of paper PMC8975748",
  "note": "Counter-ions that a name gives are not always drawn.",
  "data": [
    {"tested_on": "Saccharomyces cerevisiae BY4741 SeMeCo community", "test": "z-score of subpopulation abundance vs DMSO median, subpopulation auxotrophic for M; higher = larger share of this subpopulation than in DMSO controls", "conditions": "10 µM; 24 h; SM minimal medium; subpopulation (auxotrophy): M", "experimental": "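Fluorescent four-plasmid SeMeCo (self-establishing metabolically cooperating S. cerevisiae BY4741 community; plasmids pH-mRuby2, pL-mWasabi, pU-eCFP, pM-TagRFP657) was grown 24 h in minimal SM medium with each Selleck FDA-approved drug at 10 µM in 384-well plates. Cells were fixed and imaged by high-content confocal microscopy. For each auxotrophic subpopulation (and the prototroph), a z-score gives the deviation from the DMSO vehicle-control population median.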", "values": [
      {"molecule": "COc1ccc2c(c1)[C@]13CCCC[C@@H]1[C@H](C2)N(C)CC3", "note": "[Dextromethorphan hydrobromide hydrate]", "z-score of subpopulation abundance": 0.1},
      {"molecule": "CN[C@@H]1[C@@H](O)[C@@H](O[C@@H]2[C@@H](O)[C@H](O[C@H]3O[C@H]([C@@H](C)O)[C@@H](O)[C@H](O)[C@H]3N)[C@@H](N)C[C@H]2N)OC[C@]1(C)O", "note": "[Geneticin (G418 Sulfate)]", "z-score of subpopulation abundance": -0.27},
      {"molecule": "COc1ccc2[nH]cc(CCN)c2c1", "note": "[5-Methoxytryptamine]", "z-score of subpopulation abundance": 0.64},
      {"molecule": "N[C@@H]1C[C@H]1c1ccccc1", "note": "[Tranylcypromine (2-PCPA) HCl]", "z-score of subpopulation abundance": -0.13},
      {"molecule": "COc1ccc2c3c([nH]c2c1)C(C)=NCC3", "note": "[Harmaline]", "z-score of subpopulation abundance": 5.54},
      {"molecule": "CCN(C)C(=O)Oc1cccc([C@H](C)N(C)C)c1", "note": "[Rivastigmine Tartrate]", "z-score of subpopulation abundance": -0.28},
      {"molecule": "CC(=O)OCC1=C(C(=O)O)N2C(=O)C(N)C2SC1", "note": "(stereo not given) [7-Aminocephalosporanic acid]", "z-score of subpopulation abundance": -0.97},
      {"molecule": "CN1[C@@H]2CC[C@H]1C[C@@H](OC(=O)C(CO)c1ccccc1)C2", "note": "(stereo not given in full) [Atropine sulfate monohydrate]", "z-score of subpopulation abundance": -0.25},
      {"molecule": "Cc1cc(O)ccc1Cl", "note": "[Chlorocresol]", "z-score of subpopulation abundance": 1.26},
      {"molecule": "CN(C)[C@@H]1C(=O)C(C(N)=O)=C(O)[C@@]2(O)C(=O)C3=C(O)c4c(O)cccc4[C@@](C)(O)[C@H]3C[C@@H]12", "note": "[Tetracycline HCl]", "z-score of subpopulation abundance": -0.05},
      {"molecule": "CC[C@H]1[C@@H]2C[C@H]3[C@@H]4N(C)c5ccccc5[C@]45C[C@@H]([C@@H]2[C@H]5O)N3[C@@H]1O", "note": "[Ajmaline]", "z-score of subpopulation abundance": 0.82},
      {"molecule": "CN(C)[C@@H]1C(=O)C(C(N)=O)=C(O)[C@@]2(O)C(=O)C3=C(O)c4c(O)ccc(Cl)c4[C@@](C)(O)[C@H]3C[C@@H]12", "note": "[Chlortetracycline HCl]", "z-score of subpopulation abundance": 0.04},
      {"molecule": "NC(=O)CN1CCCC1=O", "note": "[Piracetam]", "z-score of subpopulation abundance": 1.48},
      {"molecule": "NCCc1c[nH]c2ccc(O)cc12", "note": "[Serotonin HCl]", "z-score of subpopulation abundance": 0.15},
      {"molecule": "CCC1=C[C@H]2CN3CCc4c([nH]c5ccccc45)[C@](C(=O)OC)(C2)[C@H]13", "note": "[Catharanthine]", "z-score of subpopulation abundance": -0.42},
      {"molecule": "C[C@@H]1CC[C@H]2[C@@H](C)C(=O)O[C@@H]3O[C@@]4(C)CC[C@@H]1[C@]32OO4", "note": "[Artemisinin]", "z-score of subpopulation abundance": -4.51},
      {"molecule": "C[C@H]1O[C@H](O[C@H]2[C@H](O)[C@@H](O)[C@@H](O)[C@H](O)[C@@H]2O)[C@@H](N)C[C@@H]1NC(=N)C(=O)O", "note": "[Kasugamycin hydrochloride]", "z-score of subpopulation abundance": -0.97},
      {"molecule": "CN[C@@H]1[C@@H](O)[C@@H](O[C@@H]2[C@@H](O)[C@H](O[C@H]3O[C@H](CN)CC[C@H]3N)[C@@H](N)C[C@H]2N)OC[C@]1(C)O.CN[C@@H]1[C@@H](O)[C@@H](O[C@@H]2[C@@H](O)[C@H](O[C@H]3O[C@H]([C@@H](C)N)CC[C@H]3N)[C@@H](N)C[C@H]2N)OC[C@]1(C)O.CN[C@@H]1[C@@H](O)[C@@H](O[C@@H]2[C@@H](O)[C@H](O[C@H]3O[C@H]([C@@H](C)NC)CC[C@H]3N)[C@@H](N)C[C@H]2N)OC[C@]1(C)O", "note": "[Gentamicin Sulfate]", "z-score of subpopulation abundance": -0.59},
      {"molecule": "CC(C)N(CCC(C(N)=O)(c1ccccc1)c1ccccn1)C(C)C", "note": "(stereo not given) [Disopyramide]", "z-score of subpopulation abundance": -0.53},
      {"molecule": "CC[C@@]1(O)C(=O)OCc2c1cc1n(c2=O)Cc2cc3ccccc3nc2-1", "note": "[Camptothecin]", "z-score of subpopulation abundance": 1.3},
      {"molecule": "C[N+](C)(C)CCCCCCCCCC[N+](C)(C)C", "note": "[Decamethonium Bromide]", "z-score of subpopulation abundance": -0.44},
      {"molecule": "O=c1[nH]c2ccccc2n1CCCN1CCC(n2c(=O)[nH]c3cc(Cl)ccc32)CC1", "note": "[Domperidone]", "z-score of subpopulation abundance": 0.22},
      {"molecule": "CC(NC(C)(C)C)C(=O)c1cccc(Cl)c1", "note": "(stereo not given) [Amfebutamone (Bupropion) HCl]", "z-score of subpopulation abundance": 0.97},
      {"molecule": "CCN(CC)CCOC(=O)C(O)(c1ccccc1)c1ccccc1", "note": "[Benactyzine hydrochloride]", "z-score of subpopulation abundance": -1.19},
      {"molecule": "CC(C)(O)C(Cl)(Cl)Cl", "note": "[Chlorobutanol]", "z-score of subpopulation abundance": 0.1},
      {"molecule": "CC(C)=CCOc1c2occc2cc2ccc(=O)oc12", "note": "[Imperatorin]", "z-score of subpopulation abundance": 1.13},
      {"molecule": "C=C[C@H]1CN2CC[C@H]1C[C@H]2[C@H](O)c1ccnc2ccccc12", "note": "[Cinchonidine]", "z-score of subpopulation abundance": 0.23},
      {"molecule": "C=CN1CCCC1=O.II", "note": "[Povidone iodine]", "z-score of subpopulation abundance": -0.79},
      {"molecule": "COc1ccc(C(CN(C)C)C2(O)CCCCC2)cc1", "note": "(stereo not given) [Venlafaxine HCl]", "z-score of subpopulation abundance": 0.68},
      {"molecule": "C=C(C)[C@H]1Cc2c(ccc3c2O[C@@H]2COc4cc(OC)c(OC)cc4[C@@H]2C3=O)O1", "note": "[Rotenone (Barbasco)]", "z-score of subpopulation abundance": 0.37},
      {"molecule": "C[C@@H]1O[C@@H](O[C@H]2C[C@@H](O)[C@]3(CO)[C@H]4[C@H](O)C[C@]5(C)[C@@H](C6=CC(=O)OC6)CC[C@]5(O)[C@@H]4CC[C@]3(O)C2)[C@H](O)[C@H](O)[C@H]1O", "note": "[Ouabain]", "z-score of subpopulation abundance": -0.73},
      {"molecule": "CN1c2ccccc2C(NCCCCCCC(=O)O)c2ccc(Cl)cc2S1(=O)=O", "note": "(stereo not given) [Tianeptine sodium]", "z-score of subpopulation abundance": 0.9},
      {"molecule": "CNC1CC(N)C(O)C(OC2OC(CO)C(O)C3OC4(OC(C(N)CO)C(O)C(O)C4O)OC23)C1O", "note": "(stereo not given) [Hygromycin B]", "z-score of subpopulation abundance": -0.9},
      {"molecule": "O=c1cccc2n1C[C@@H]1CNC[C@H]2C1", "note": "[Cytisine]", "z-score of subpopulation abundance": -0.43},
      {"molecule": "O=C(O[C@H]1C[C@H]2CC[C@@H](C1)[N+]21CCCC1)C(O)(c1ccccc1)c1ccccc1", "note": "[Trospium chloride]", "z-score of subpopulation abundance": 0.12},
      {"molecule": "CC1(C)SC2C(N)C(=O)N2C1C(=O)O", "note": "(stereo not given) [6-Aminopenicillanic acid]", "z-score of subpopulation abundance": 0.22},
      {"molecule": "CCCN1C[C@H](CSC)C[C@@H]2c3cccc4[nH]cc(c34)C[C@H]21", "note": "[Pergolide Mesylate]", "z-score of subpopulation abundance": -0.05},
      {"molecule": "CCN(C)C(=O)Oc1cccc([C@H](C)N(C)C)c1", "note": "[Rivastigmine]", "z-score of subpopulation abundance": 1.32},
      {"molecule": "C[N+]1(C)[C@@H]2C[C@@H](OC(=O)[C@H](CO)c3ccccc3)C[C@H]1[C@@H]1O[C@@H]12", "note": "[Methscopolamine]", "z-score of subpopulation abundance": -0.33},
      {"molecule": "Cc1cc(C(C#N)c2ccc(Cl)cc2)c(Cl)cc1NC(=O)c1cc(I)cc(I)c1O", "note": "(stereo not given) [Closantel]", "z-score of subpopulation abundance": 1.17}
    ]}
  ]
}
